From PubChem BioAssay (EPA / NIEHS) come the findings set out here.

Activity calls are given as the source filed them. How the source made its calls: active means hit-call score of the fitted dose curve at least 0.9, where 1 is the maximum; inactive means score below 0.9.

Conditions in all cases: mRNA level, 48 h; actives raise or lower the signal
Read-out in test [1]: Broad substrate specificity ATP-binding cassette transporter ABCG2 (Homo sapiens) (UniProt Q9UNQ0)
Kind of test: LTEA_HepaRG_ABCG2: Life Technologies and Expression Analysis (LTEA) Assay for ABC Transporter (ABCG2) using HepaRG (AID 2283465). Put shortly:
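ABCG2 transcript was quantified by TaqMan qRT-PCR against three housekeeping genes in HepaRG cells. Cells were treated in duplicate for 48 h across an 8-point half-log series up to 100 uM, with 0.5% DMSO vehicle. Gain or loss versus DMSO was fit.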

Read-out in test [2]: ATP-citrate lyase (ACLY), ACLY (gene 47)
Kind of test: LTEA_HepaRG_ACLY: Life Technologies and Expression Analysis (LTEA) Assay for ATP-citrate lyase (ACLY) using HepaRG (AID 2283466). Put shortly:
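ACLY mRNA quantified by qRT-PCR on Fluidigm arrays against three housekeeping genes, after 48 h chemical treatment of HepaRG cells (top concentration 100 uM, half-log steps, 0.5% DMSO vehicle). Up- or down-regulation fitted relative to DMSO.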

Read-out in test [3]: Peroxisomal acyl-coenzyme A oxidase 1 (ACOX1) gene, ACOX1 (gene 51)
Kind of test: LTEA_HepaRG_ACOX1: Life Technologies and Expression Analysis (LTEA) Assay for Peroxisomal acyl-coenzyme A oxidase 1 (ACOX1) gene using HepaRG (AID 2283467). An outline of the steps: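 ACOX1 transcript levels were quantified by TaqMan qRT-PCR against three housekeeping genes after 48 h chemical exposure of differentiated human HepaRG cells. Exposure used eight half-log steps topping at 100 uM, 0.5% DMSO vehicle, in duplicate. Bidirectional curve fits were made relative to DMSO.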

Read-out in test [4]: Bcl-2 (BAD) gene, BAD (gene 572)
Kind of test: LTEA_HepaRG_BAD: Life Technologies and Expression Analysis (LTEA) Assay for Bcl-2 (BAD) gene using HepaRG (AID 2283469). Put shortly:
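Read-out: qRT-PCR of BAD mRNA, normalized to three housekeeping genes. Human HepaRG cultures got 48 h chemical exposure in 0.5% DMSO, duplicate eight-point half-log series topping at 100 uM. Gain or loss of signal fitted versus DMSO vehicle.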

Read-out in test [5]: Bcl-2 (BAX) gene, BAX (gene 581)
Kind of test: LTEA_HepaRG_BAX: Life Technologies and Expression Analysis (LTEA) Assay for Bcl-2 (BAX) gene using HepaRG (AID 2283470). Put shortly:
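qRT-PCR read-out of BAX mRNA, normalized to three housekeeping genes, after 48 h chemical exposure of human HepaRG cells in serum-free induction medium; eight-point half-log series, top 100 uM, 0.5% DMSO vehicle; bidirectional fit versus DMSO.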

Read-out in test [6]: adenosine kinase (ADK) gene, ADK (gene 132)
Kind of test: LTEA_HepaRG_ADK: Life Technologies and Expression Analysis (LTEA) Assay for adenosine kinase (ADK) gene using HepaRG (AID 2283471). Put shortly:
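Differentiated HepaRG cells dosed 48 h in serum-free induction medium, 0.5% DMSO vehicle, eight half-log concentrations from 100 uM, in duplicate. ADK mRNA by TaqMan qRT-PCR normalised to ACTB, GAPDH, POLR2A; bidirectional fit versus DMSO.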

Read-out in test [7]: Alpha-fetoprotein (AFP) gene, AFP (gene 174)
Kind of test: LTEA_HepaRG_AFP: Life Technologies and Expression Analysis (LTEA) Assay for Alpha-fetoprotein (AFP) gene using HepaRG (AID 2283472).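 On AC50: AFP transcript by TaqMan qRT-PCR normalized to ACTB GAPDH and POLR2A.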 An outline of the steps:
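qRT-PCR (Fluidigm TaqMan) readout of AFP transcript, normalized to three housekeeping genes, fitted bidirectionally against 0.5% DMSO baseline. HepaRG cells received chemicals for 48 h in serum-free induction medium, top concentration 100 uM, half-log steps.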

Read-out in a further test: BCL2L11 (gene 10018)
Kind of test: LTEA_HepaRG_BCL2L11: Life Technologies and Expression Analysis (LTEA) Assay for Bcl-2 (BCL2L11) gene using HepaRG (AID 2283473). An outline of the steps: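 Read-out is BCL2L11 transcript level by qRT-PCR, normalized to three housekeeping genes and fitted bidirectionally against 0.5% DMSO vehicle. HepaRG cells received chemicals for 48 h in serum-free induction medium, 100 uM down in half-log dilutions.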

Read-out in test [8]: Apolipoprotein A-V (APOA5) gene, APOA5 (gene 116519)
Kind of test: LTEA_HepaRG_APOA5: Life Technologies and Expression Analysis (LTEA) Assay for Apolipoprotein A-V (APOA5) gene using HepaRG (AID 2283474). Put shortly:
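Readout is APOA5 transcript level by qRT-PCR on Fluidigm dynamic arrays, normalized to three housekeeping genes. HepaRG cultures received chemicals for 48 h at up to 100 uM (half-log steps, 0.5% DMSO), with gain or loss scored relative to DMSO.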

Read-out in test [9]: Alkaline Phosphatase, Placental (ALPP) gene, ALPP (gene 250)
Kind of test: LTEA_HepaRG_ALPP: Life Technologies and Expression Analysis (LTEA) Assay for Alkaline Phosphatase, Placental (ALPP) gene using HepaRG (AID 2283468).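 On AC50: differentiated human HepaRG liver cells in serum-free induction medium; ALPP transcript by TaqMan qRT-PCR normalized to ACTB GAPDH and POLR2A.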 Put shortly:
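HepaRG, 48 h plating then 48 h dosing, serum-free induction medium, 0.5% DMSO. 8 conc, half-log, max 100 uM, duplicates. Endpoint: ALPP transcript by qRT-PCR, housekeeping-normalized; gain or loss fitted vs DMSO.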

Broad substrate specificity ATP-binding cassette transporter ABCG2 (Homo sapiens), sequence (Q9UNQ0 whole entry, looked up): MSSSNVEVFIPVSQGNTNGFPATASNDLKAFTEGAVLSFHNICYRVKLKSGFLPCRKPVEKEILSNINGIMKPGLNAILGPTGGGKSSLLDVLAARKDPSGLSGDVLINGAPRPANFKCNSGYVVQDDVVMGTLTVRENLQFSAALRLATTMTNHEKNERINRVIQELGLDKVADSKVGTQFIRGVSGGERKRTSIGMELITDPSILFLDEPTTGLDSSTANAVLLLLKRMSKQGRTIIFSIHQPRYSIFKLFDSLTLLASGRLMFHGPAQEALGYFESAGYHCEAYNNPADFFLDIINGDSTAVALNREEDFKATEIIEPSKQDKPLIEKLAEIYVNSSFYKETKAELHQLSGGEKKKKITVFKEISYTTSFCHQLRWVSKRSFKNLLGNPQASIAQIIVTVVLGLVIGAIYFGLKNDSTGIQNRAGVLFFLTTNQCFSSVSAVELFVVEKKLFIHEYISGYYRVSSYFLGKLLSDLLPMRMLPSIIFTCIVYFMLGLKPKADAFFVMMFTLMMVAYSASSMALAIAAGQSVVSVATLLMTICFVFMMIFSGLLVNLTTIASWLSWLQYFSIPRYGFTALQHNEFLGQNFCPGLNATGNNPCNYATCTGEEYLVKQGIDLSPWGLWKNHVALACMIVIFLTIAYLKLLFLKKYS

What is called AC50 is the midpoint of the concentration-response curve, whichever way the signal moves. Consider `O=C(O)Cc1cc(I)c(Oc2cc(I)c(O)c(I)c2)c(I)c1`, for which the AC50 in test [1] was 51.7 µM (active); in [2], 56.3 µM (active); in [3], 56.8 µM (active); in [6], 45.7 µM (active); in test [7] it was 37.5 µM (active); in test [8], 57.7 µM (active). For the same compound, the compound was called inactive (in [4]; in [5]; with BCL2L11 (gene 10018)).

For `O=C(O)c1ccccc1C(c1ccc(O)cc1)c1ccc(O)cc1`, the compound was called inactive in [1], in test [2], in [3], in test [9], in test [4] and in [5]. The compound was classed as inactive (in [6]; in [7]; with BCL2L11 (gene 10018); in test [8]).

Turning to `NC(=O)N1C(=O)C(C(=O)c2cc(Cl)cs2)c2cc(F)c(Cl)cc21` (configuration not stated), the AC50 in test [1] is 50 µM (active); in [2] it was 21 µM (active); in [3], 50 µM (active); in [6], 17.5 µM (active); in [8], 35.1 µM (active). Also, the call (in test [4]; in test [5]; in [7]; with BCL2L11 (gene 10018)) was inactive.

With `CCCCC(CC)COC(=O)CCCCC(=O)OCc1ccccc1` (configuration not stated), the result in [1], in test [2], in test [3], in test [9], in test [6] and in test [7] was inactive. Moreover, the compound was called inactive (with BCL2L11 (gene 10018); in test [8]).

As for `c1ccc2c(c1)ccc1ccccc12`, the AC50 in [1] was 9.4 µM (active). Further, the compound was called inactive in test [2], in test [3], in test [9], in [4], in test [6] and in [7]. Besides, the compound was classed as inactive (in the test with BCL2L11 (gene 10018); in [8]).

As to `NC(=O)N(O)[C@@H]1C=C[C@H](Oc2cccc(Oc3ccc(F)cc3)c2)C1`, the AC50 was 34.9 µM (active) in test [1]; 22.7 µM (active) in test [2]; 65.1 µM (active) in [3]; 3.76 µM (active) in [9]; 20.2 µM (active) in test [7]; 12.3 µM (active) with BCL2L11 (gene 10018). Besides, the AC50 in test [8] is 37.7 µM (active). In addition, the outcome in [4] and in test [6] was inactive.

Take `CN(C)C=O`: the result in test [1], in test [2], in test [3], in test [9], in test [4] and in test [5] was inactive. The call (in test [6]; in test [7]; with BCL2L11 (gene 10018); in test [8]) was inactive.

Turning to `CC(C)(C)CC(C)(C)c1ccc(O)c(-n2nc3ccccc3n2)c1`, in [1], the AC50 is 30.6 µM (active). For the same compound, the outcome in [2], in test [3], in test [9], in [4], in test [5] and in test [6] was inactive. Further, the compound was called inactive (in test [7]; with BCL2L11 (gene 10018); in [8]).

Regarding `CC(O)CO` (configuration not stated), the call in [1], in test [2], in [3], in test [9], in test [4] and in [6] was inactive. Moreover, the compound was called inactive (in test [7]; with BCL2L11 (gene 10018); in test [8]).

For `CC(=O)NC1(c2cccc(F)c2)CCN(CC[C@@]2(c3ccc(Cl)c(Cl)c3)CN(c3ccccc3)C(=O)CO2)CC1`, the result in test [1], in test [2], in test [3], in [4], in [6] and in [8] was inactive. Moreover, the AC50 in [9] is 19.6 µM (active); in test [7], 13.1 µM (active); with BCL2L11 (gene 10018), 59.6 µM (active).

`COCC(C)O` (configuration not stated): the result in test [1], in test [2], in [3], in [9], in test [4] and in test [6] was inactive. For the same compound, the compound was classed as inactive (in test [7]; with BCL2L11 (gene 10018); in [8]).

As to `CC#C[C@]1(O)CC[C@H]2[C@@H]3CCC4=CC(=O)CCC4=C3[C@@H](c3ccc(N(C)C)cc3)C[C@@]21C`, the AC50 in [1] was 29.8 µM (active); in test [2], 79.1 µM (active); in test [4], 25.4 µM (active); in test [5], 27.6 µM (active); in test [6] it was 80.6 µM (active); in test [7], 23.7 µM (active). Moreover, the AC50 was 27.3 µM (active) with BCL2L11 (gene 10018) and 29.7 µM (active) in test [8]. Moreover, the result in [3] was inactive.

Consider `Oc1cc2ccccc2c2ccccc12`, for which the compound was classed as inactive in test [1], in [2], in [3], in test [9], in test [4] and in test [6]. For the same compound, the call (in test [7]; with BCL2L11 (gene 10018); in test [8]) was inactive.

For `CCc1nn(C2CCCCC2)c2cc(C3(C#N)CCC(C(=O)O)CC3)ccc12` (configuration not stated), the AC50 in test [1] is 13 µM (active); in [2], 25.5 µM (active); in test [9] it was 50 µM (active); in test [7], 64 µM (active); with BCL2L11 (gene 10018), 8.54 µM (active); in test [8], 77.4 µM (active). In addition, the outcome in test [3], in test [4] and in [6] was inactive.

In the case of `ClC1=C(Cl)C(Cl)(Cl)C(Cl)=C1Cl`, the outcome in [1], in [2], in [3], in [4], in test [5] and in test [6] was inactive. In addition, the compound was called inactive (in test [7]; with BCL2L11 (gene 10018); in test [8]).
